The results in this text go back to PubChem BioAssay (NCATS).

Records with an inconclusive call do not appear. Active and inactive are the calls of the source. Unless noted, calls come from the whole dose curve; as a rule, active = well fitted curve in the direction sought with a large enough effect; inconclusive = small, poorly fitted or top-dose-only effect, or another doubt; inactive = no such curve, though single readings can be large; an effect the other way counts as inactive or inconclusive.

Experiment [1] is described as follows: qHTS to identify inhibitors of the type 1 interferon - major histocompatibility complex class I in skeletal muscle: primary screen against the NCATS Mechanism Interrogation Plate v5.0 (MIPE) Libary (AID 1347411). Note: nearly all actives have a fitted effect of over 65% in size. Note: potency is the fitted concentration of half-maximal effect. Summed up: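 Immortalized human C25cl48 myoblasts with HiBit knocked into endogenous HLA-B*08:01 were stimulated with 4.0 ng/ml IFN-beta and exposed to compounds (11-point 1:3 titration, top 46 uM final) for 24 hrs at 37 C; HiBiT lytic luminescence measured.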

Experiment [2] in a line: Primary qHTS for inhibitors of nuclear receptor binding SET domain protein 2 (NSD2) in an isogenic RCH-ACV NSD2 p.E1099K mutant (9B) (AID 1645876). Note: nearly all actives have a fitted effect of over 70% in size. Note: potency is the fitted concentration of half-maximal effect.
Experiment [3] concerns the target Glutathione peroxidase 1 (Homo sapiens) (UniProt P07203). The experiment can be described thus: Primary qHTS Assay for Inhibitors of Recombinant Selenoprotein Glutathione Peroxidase 1 (GPX1) (AID 1845191). Note: nearly all actives have a fitted effect of over 65% in size. Note: potency is the fitted concentration of half-maximal effect. In short, it runs like this: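 10 nM GPX1 + cpd, 30 min RT; start w/ 1 mM GSH, 0.5 mM cumene hydroperoxide, 0.5 mM NADPH, 100 nM GR, 0.01% BSA; buffer 50 mM Tris-HCl pH 7.5, 2 mM EDTA, 150 mM NaCl; Fl 340/450, 0 & 15 min.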
On the technique in general: qHTS replaces the single test concentration by a dilution series.

Experiment [4] concerns the target Phospholipid hydroperoxide glutathione peroxidase GPX4 (Homo sapiens) (UniProt P36969). The experiment can be described thus: Primary qHTS Assay for Inhibitors of Recombinant Selenoprotein Glutathione Peroxidase 4 (GPX4) (AID 1845192). Note: nearly all actives have a fitted effect of over 65% in size. Particulars: outcome: dose series up to 50 µM unless noted. Summed up: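 NADPH consumption, followed by fluorescence at 340/450 nm between 0 and 15 min, reports GPX4 activity via coupled glutathione reductase (100 nM). Enzyme 200 nM was pre-exposed to compound 30 min; 0.5 mM cumene hydroperoxide and 1 mM GSH served as substrates.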

A short description of experiment [5]: qHTS drug screen for cell cycle checkpoint inhibitors in PARPi-resistant BRCA-mutant ovarian cancer cell lines. (AID 1963452; calls by dose curve). Conditions: PEO1/OlaR viability, CellTiter-Glo luminescence, 96 h, stronger effect = lower value. In short, it runs like this: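 PEO1, PEO4 and PEO1/OlaR ovarian cancer cells, 600 per well, exposed 96 h at 37C to a dilution series. Viability read by CellTiter-Glo luminescence, normalized to DMSO and empty wells; activity summarized as Z-AUC.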

A short description of experiment [6]: Primary qHTS for inhibitors of nuclear receptor binding SET domain protein 2 (NSD2) in an RCH-ACV wild type WT cells (2C) (AID 1645877). Note: nearly all actives have a fitted effect of over 70% in size. Note: potency is the fitted concentration of half-maximal effect.
The mark [7] stands for this setting: measured here: PEO1 parental Z-AUC.

Chain of Glutathione peroxidase 1 (Homo sapiens) (P07203 whole entry, looked up): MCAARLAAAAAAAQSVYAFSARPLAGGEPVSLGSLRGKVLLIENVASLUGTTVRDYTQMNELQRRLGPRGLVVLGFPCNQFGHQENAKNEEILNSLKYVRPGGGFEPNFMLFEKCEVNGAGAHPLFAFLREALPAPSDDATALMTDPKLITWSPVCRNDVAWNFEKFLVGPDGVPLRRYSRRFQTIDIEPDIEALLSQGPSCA
Chain of Phospholipid hydroperoxide glutathione peroxidase GPX4 (Homo sapiens) (P36969 whole entry, looked up): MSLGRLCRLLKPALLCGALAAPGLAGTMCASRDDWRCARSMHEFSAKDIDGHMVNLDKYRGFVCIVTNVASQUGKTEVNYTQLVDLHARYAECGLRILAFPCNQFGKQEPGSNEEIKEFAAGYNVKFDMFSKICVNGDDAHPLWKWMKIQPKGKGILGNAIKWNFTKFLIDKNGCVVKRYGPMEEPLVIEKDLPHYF

In the case of `CCOC(=N)c1nc2ccc3ncnc(Nc4cc(F)c(F)cc4Cl)c3c2s1`, the Potency result in experiment [1], in experiment [2], in experiment [3] and in experiment [4] was “inactive” each time. The Z-AUC in experiment [5] is -1.14 (inactive); in experiment [5] (setting [7]), -1.11; in experiment [5] (measured here: PEO4 Z-AUC), -1.07.
As to `COc1cc(-c2cn(C)c(=O)c3cnccc23)c(OC)cc1CN(C)C`, the Potency result in experiment [1] and in experiment [3] was “inactive” each time. Besides, in experiment [6], the Potency is 8.33 µM (active). Also, the Z-AUC is -0.443 (inactive) in experiment [5], -0.655 in experiment [5] (setting [7]) and -0.662 in experiment [5] (measured here: PEO4 Z-AUC).
As to `CC(=O)N1CCC(Nc2cc(C(=O)NC[C@H](O)CN3CCc4ccccc4C3)ncn2)CC1`, the Potency entry in experiment [1], in experiment [3] and in experiment [4] was “inactive” in each case. The Z-AUC was 0.665 (inactive) in experiment [5], 0.224 in experiment [5] (setting [7]) and 0.188 in experiment [5] (measured here: PEO4 Z-AUC).
Regarding `Cc1nc(C)c(CN2CCN(C(c3ccc(F)cc3)c3ccc(F)cc3)CC2)nc1C`, the Potency result in experiment [1], in experiment [3] and in experiment [4] was “inactive” in each case. In addition, the Z-AUC in experiment [5] was -0.108 (inactive); in experiment [5] (setting [7]) it was 0.777; in experiment [5] (measured here: PEO4 Z-AUC) it was 1.05.
As to `O=C(O)/C(S)=C/c1ccc(I)cc1`, the Potency result in experiment [1], in experiment [2] and in experiment [3] was “inactive” throughout. Also, the Z-AUC in experiment [5] is 0.452 (inactive); in experiment [5] (setting [7]), 0.731; in experiment [5] (measured here: PEO4 Z-AUC), 0.789.
`CC(=O)[C@]1(N)Cc2c(O)c3c(c(O)c2[C@@H](O[C@H]2C[C@H](O)[C@H](O)CO2)C1)C(=O)c1ccccc1C3=O`: the Potency result in experiment [1], in experiment [3] and in experiment [4] was “inactive” each time. In experiment [6], the Potency was 23.5 µM (active). In addition, the Z-AUC was -0.249 (inactive) in experiment [5], -0.44 in experiment [5] (setting [7]) and -0.284 in experiment [5] (measured here: PEO4 Z-AUC).
Turning to `Nc1nc(OC(c2ccc(-c3cccc(F)c3)cc2)C(F)(F)F)cc(-c2ccc(C[C@H](N)C(=O)O)cc2)n1` (stereo not given in full), the Potency result in experiment [1], in experiment [3] and in experiment [4] was “inactive” in each case. The Z-AUC was -0.825 (inactive) in experiment [5], -0.615 in experiment [5] (setting [7]) and -0.247 in experiment [5] (measured here: PEO4 Z-AUC).
Regarding `CN1C[C@@H]2c3ccccc3Oc3ccc(Cl)cc3[C@H]2C1`, the Potency result in experiment [1], in experiment [3] and in experiment [4] was “inactive” in each case. The Z-AUC is 1.28 (inactive) in experiment [5], 1.52 in experiment [5] (setting [7]) and 1.41 in experiment [5] (measured here: PEO4 Z-AUC).
Consider `OCCOc1ccc(/C(=C(/CCCl)c2ccccc2)c2ccccc2)cc1`, for which the Potency result in experiment [1], in experiment [3] and in experiment [4] was “inactive” throughout. Also, the Z-AUC in experiment [5] was -0.111 (inactive); in experiment [5] (setting [7]), 0.225; in experiment [5] (measured here: PEO4 Z-AUC) it was 0.557.
On to `O=C(Cc1ccccc1)Nc1nnc(CCSCCc2nnc(NC(=O)Cc3ccccc3)s2)s1`, for which the Potency result in experiment [1], in experiment [3] and in experiment [4] was “inactive” throughout. Further, the Z-AUC in experiment [5] is 1.43 (inactive); in experiment [5] (setting [7]), 1.23; in experiment [5] (measured here: PEO4 Z-AUC), 1.41.
With `CC(C)OC(=O)[C@H](C)N[P@](=O)(OC[C@H]1O[C@@H](n2ccc(=O)[nH]c2=O)[C@](C)(F)[C@@H]1O)Oc1ccccc1`, the Potency result in experiment [1], in experiment [3] and in experiment [4] was “inactive” throughout. For the same compound, the values for the Z-AUC in experiment [5], in experiment [5] (setting [7]) and in experiment [5] (measured here: PEO4 Z-AUC) were -0.0429 (inactive), 0.659 and 0.765, respectively.
In the case of `Nc1nc(N)c2nc(-c3cccc(Cl)c3)c(N)nc2n1`, the Potency entry in experiment [1] is “inactive”. In addition, the results for the Potency in experiment [2] and in experiment [3] were 1.05 µM (active) and 4.09 µM (active), respectively. The Z-AUC in experiment [5] was -0.747 (inactive); in experiment [5] (setting [7]), -0.162; in experiment [5] (measured here: PEO4 Z-AUC) it was -0.371.
Turning to `CN(CCOc1ccc(-c2ccc3c(c2)OCO3)cc1C(C)(C)C)CC(=O)O`, the Potency result in experiment [1], in experiment [3] and in experiment [4] was “inactive” throughout. Moreover, in experiment [6], the Potency was 20.9 µM (active). The results for the Z-AUC in experiment [5], in experiment [5] (setting [7]) and in experiment [5] (measured here: PEO4 Z-AUC) were 0.446 (inactive), 1.02 and 1.29, respectively.
As to `C=CC(=O)N[C@H]1CCOC[C@H]1Nc1ncc2cc(-c3c(Cl)c(OC)cc(OC)c3Cl)ccc2n1`, the Potency entry in experiment [1], in experiment [3] and in experiment [4] was “inactive” each time. For the same compound, the Z-AUC in experiment [5] is 1.21 (inactive); in experiment [5] (setting [7]), 0.408; in experiment [5] (measured here: PEO4 Z-AUC) it was 0.57.
With `CCn1c(=O)c2c(nc(/C=C/c3ccc(OC)c(OC)c3)n2C)n(CC)c1=O`, the Potency result in experiment [1], in experiment [2], in experiment [3] and in experiment [4] was “inactive” in each case. Besides, the figures for the Z-AUC in experiment [5], in experiment [5] (setting [7]) and in experiment [5] (measured here: PEO4 Z-AUC) were 0.577 (inactive), 0.401 and 0.882, respectively.
Regarding `Nc1ncc(C(=O)NC2CN(C(=O)C3CC3)C2)c2ccc(-c3cccc(F)c3)nc12`, the Potency result in experiment [1], in experiment [3] and in experiment [4] was “inactive” throughout. The Z-AUC in experiment [5] is 1.21 (inactive); in experiment [5] (setting [7]) it was 0.799; in experiment [5] (measured here: PEO4 Z-AUC) it was 0.359.
For `COC(=O)C1=C(C)NC(c2ncc(F)cc2F)=N[C@@H]1c1ccc(F)cc1Cl`, the Potency in experiment [1] is 16.5 µM (active); in experiment [6] it was 18.6 µM (active). Also, the Potency entry in experiment [3] and in experiment [4] was “inactive” each time. For the same compound, the figures for the Z-AUC in experiment [5], in experiment [5] (setting [7]) and in experiment [5] (measured here: PEO4 Z-AUC) were 1.3 (inactive), 1.02 and 0.861, respectively.
Turning to `N[C@@H]1CN(c2c(F)cc3c(=O)c(C(=O)O)cn([C@@H]4C[C@@H]4F)c3c2Cl)CC12CC2`, the Potency entry in experiment [1], in experiment [6] and in experiment [3] was “inactive” each time. In addition, the figures for the Z-AUC in experiment [5], in experiment [5] (setting [7]) and in experiment [5] (measured here: PEO4 Z-AUC) were 0.751 (inactive), 0.374 and 0.877, respectively.
`C=CC(=O)Nc1cc(N2CCN(CC)CC2)ccc1Nc1cc(N(C)C(=O)Nc2c(Cl)c(OC)cc(OC)c2Cl)ncn1`: the Potency entry in experiment [1], in experiment [3] and in experiment [4] was “inactive” in each case. In addition, the Z-AUC is 1.02 (inactive) in experiment [5], 0.686 in experiment [5] (setting [7]) and 0.736 in experiment [5] (measured here: PEO4 Z-AUC).
For `COc1cc(-c2cn(C)c(=O)c3cnccc23)cc(OC)c1CN(C)C`, the Potency entry in experiment [1] and in experiment [3] was “inactive” in each case. Also, the values for the Z-AUC in experiment [5], in experiment [5] (setting [7]) and in experiment [5] (measured here: PEO4 Z-AUC) were 1.5 (inactive), 0.545 and 0.614, respectively.
Take `CCOCOC[C@H](C[C@H](C)C(=O)NO)NC(=O)c1ccc(Oc2ccccc2)cc1`: the Potency entry in experiment [1], in experiment [3] and in experiment [4] was “inactive” each time. For the same compound, the Z-AUC in experiment [5] was 0.6 (inactive); in experiment [5] (setting [7]), 0.894; in experiment [5] (measured here: PEO4 Z-AUC), 1.19.
